Several values for one entry are separate records, joined by “and”; a condition that tells them apart may be missing. Equal entries are not always repeated. Inconclusive results are not listed. A number with no mark means an inactive call. Activity calls are given as the source filed them. Calls come from the whole dose curve; as a rule, active = well fitted cell-killing curve with a large enough effect in the repeat runs; inconclusive = weak or mixed curves; inactive = flat fitted curve, though single readings scatter.
Assay: qHTS assay to identify small molecule antagonists of the estrogen related receptor (ERR) signaling pathway from Tox21 library - cell viability counter screen (AID 1224834); note: nearly all actives have a fitted effect of over 30% in size
Conditions: ERR reporter cells viability, CellTiter-Fluor, 17.5 h; series mostly up to 92.4 µM; viability change, negative = cytotoxic: at the top concentration
Summary of the method: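 CellTiter-Fluor fluorescence, read after 30 min at 37 C, measures viability of ERR cells. Cells plated at 2,000/well and incubated 6 h before pin-tool compound addition, then exposed 17.5 hours at 37 C.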
% is set by controls: 0 for no effect and ±100 for the full control effect; potency is the fitted concentration of half-maximal effect.

Structure (SMILES) | viability change, negative = cytotoxic | Potency
Cc1nc(N(C)C)nc(OC(=O)N(C)C)c1C | -0.0945% | 
FC(Cl)(Cl)C(F)(Cl)Cl | -3.43% | 
CC(Oc1cccc(Cl)c1)C(=O)O (centres undefined) | 1.95% | 
CC(Cc1ccccc1)NCc1ccccc1Cl (centres undefined) | -1.44% [at 42.5 µM] | 
CCCCOC(=O)CCC(=O)OCCCC | 0.106% | 
CCSCc1ccccc1OC(=O)NC | 1.13% | 
CCCSP(=S)(OCC)Oc1ccc(SC)cc1 (centres undefined) | -0.176% | 
C[C@@H]1C[C@@H]([C@H](O)CC2CC(=O)NC(=O)C2)C(=O)[C@@H](C)C1 |  | 430 nM (active) and 154 nM (active) and 266 nM (active)
O=C=NC1CCCCC1 | -1.08% | 
C1CS1 | -1.21% | 
O=C(N[C@H]1CN2CCC1CC2)c1ccc2c(c1)OCCO2 | 1.91% | 
CON(C)C(=O)Nc1ccc(Cl)cc1 | 0.631% | 
CCOP(=S)(S)OCC | -1.98% | 
CCc1ccccc1N | 3.73% | 
CCCC[N+]1(C)[C@@H]2CC(OC(=O)[C@H](CO)c3ccccc3)C[C@H]1[C@@H]1O[C@@H]12 (some centres undefined) | 2.33% [at 42.5 µM] | 
COc1cc(CC#N)cc(OC)c1OC | -1.35% [at 42.5 µM] | 
C[C@H]1O[C@H](OC2[C@@H](O)[C@@H](O)C(O)[C@H](O)[C@H]2O)[C@@H](N)C[C@@H]1N=C(N)C(=O)O (some centres undefined) | 1.16% | 
CCOC(=O)c1cncn1C(C)c1ccccc1 (centres undefined) | 5.81% [at 42.5 µM] | 
CCCCCCCCCCCCCCCl | 3.23% | 
CC(C)(C)c1ccc(CCOc2ncnc3ccccc23)cc1 | 0.292% | 
N#CC(C#N)=C(C#N)C#N | -10.5% | 
CCCCCCCCP(=O)(O)O | 4.71% | 
COc1cc(C[C@@H](C)N)c(OC)cc1Br | -10.2% | 
CC1(C)CC(=O)CC(C)(C)N1[O] | -3.02% | 

— PubChem BioAssay (Tox21)
